These results are taken from article PMC4336329 (PLoS ONE, 2015).

In all, about 310,000 compounds went through this assay and about 14,000 (4.5%) showed an effect of 50% or more. Effects have a minus sign here. What follows is part of a selection rich in strong results, with near analogues and random picks from the rest.
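Further: peak tail current of the secondary pulse compared with the same well before compound.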

In this experiment the target is human ether-à-go-go-related gene (hERG) potassium channel (human, UniProt Q12809). In words: primary screen, population patch clamp on CHO cells stably expressing hERG; higher = less effect of the substance.
human ether-à-go-go-related gene (hERG) potassium channel, sequence (Q12809 whole entry, looked up): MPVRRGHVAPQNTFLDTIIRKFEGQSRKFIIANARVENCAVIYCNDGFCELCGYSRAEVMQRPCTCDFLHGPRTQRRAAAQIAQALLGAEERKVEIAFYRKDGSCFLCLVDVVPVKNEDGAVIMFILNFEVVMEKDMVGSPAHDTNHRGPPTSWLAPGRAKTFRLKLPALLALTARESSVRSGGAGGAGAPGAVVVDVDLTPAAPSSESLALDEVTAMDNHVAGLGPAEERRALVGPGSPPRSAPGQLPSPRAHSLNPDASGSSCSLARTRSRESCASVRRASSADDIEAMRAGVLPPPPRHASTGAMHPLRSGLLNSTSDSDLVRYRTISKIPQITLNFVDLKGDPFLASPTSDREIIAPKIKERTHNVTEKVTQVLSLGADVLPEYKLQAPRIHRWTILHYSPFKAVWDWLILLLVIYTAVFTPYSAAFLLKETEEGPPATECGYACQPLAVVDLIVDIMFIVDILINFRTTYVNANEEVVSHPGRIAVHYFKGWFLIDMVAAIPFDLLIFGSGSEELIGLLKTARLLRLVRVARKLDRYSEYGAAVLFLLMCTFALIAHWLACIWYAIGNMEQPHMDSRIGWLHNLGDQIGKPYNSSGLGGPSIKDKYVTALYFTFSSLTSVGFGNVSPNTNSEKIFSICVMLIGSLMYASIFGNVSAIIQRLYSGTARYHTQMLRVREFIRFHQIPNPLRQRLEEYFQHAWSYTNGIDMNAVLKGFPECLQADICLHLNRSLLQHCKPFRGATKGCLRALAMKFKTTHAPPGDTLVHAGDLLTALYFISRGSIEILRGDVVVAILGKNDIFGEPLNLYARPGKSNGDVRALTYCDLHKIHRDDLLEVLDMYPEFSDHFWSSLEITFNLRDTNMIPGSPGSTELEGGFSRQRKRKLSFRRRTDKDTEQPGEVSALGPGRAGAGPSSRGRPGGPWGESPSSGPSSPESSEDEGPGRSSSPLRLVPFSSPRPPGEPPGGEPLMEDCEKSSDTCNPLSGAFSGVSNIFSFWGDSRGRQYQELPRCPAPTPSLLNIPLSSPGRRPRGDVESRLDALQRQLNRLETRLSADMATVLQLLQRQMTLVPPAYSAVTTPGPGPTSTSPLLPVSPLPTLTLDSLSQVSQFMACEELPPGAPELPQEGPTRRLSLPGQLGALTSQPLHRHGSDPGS
As for `COc1ccc(CCN2CC(C(=O)NCc3ccccc3)CCC2=O)cc1` (stereo not drawn), the “hERG current change (%, negative = inhibition) at 10uM” value is recorded as -8.79%.
As for `COc1cccc(C(=O)NC(C)c2cccc3ccccc23)c1OC` (stereo not drawn), the “hERG current change (%, negative = inhibition) at 10uM” value is listed as -10.4%.
In the case of `N=C1/C(=C\c2coc3ccccc3c2=O)C(=O)N=C2SC=CN12`, the “hERG current change (%, negative = inhibition) at 10uM” value was 15.3%.
Regarding `O=C(CCN1CCCCO1)N1CCCC(Nc2ccc(F)cc2)C1` (stereo not drawn), the “hERG current change (%, negative = inhibition) at 10uM” value is listed as 12.7%.
The value for `COc1ccc(OC)c(NC(=O)COc2ccc(S(=O)(=O)N3CCCC3)cc2)c1` was -23.4%; that for `CC1=C(C#N)C(NC(=O)C(C)(C)C)(C(F)(F)F)C(=O)N1` (stereo not drawn) was 1.3%; that for `O=C(CCC(=O)N1CCOCC1)NCc1cccc(C(F)(F)F)c1` was -0.171%.
The value for `O=C(CCC(=O)OCC(=O)c1ccc([N+](=O)[O-])cc1)NC1CCCCC1` was -0.724%.
Turning to `CCC1CCCCN1CC(=O)c1c(C)[nH]c2cc(C)ccc12` (stereo not drawn), the “hERG current change (%, negative = inhibition) at 10uM” value was determined as -27.7%.
Take `COc1ccccc1N1CCN(C(=O)COc2ccc(S(=O)(=O)NC(C)C)cc2)CC1`: the “hERG current change (%, negative = inhibition) at 10uM” value was -4.64%.
Consider `CN(CC(=O)NNC(=O)CNC(=O)c1ccccc1Cl)S(=O)(=O)c1ccc(Cl)cc1`, for which the “hERG current change (%, negative = inhibition) at 10uM” value is 9.57%.
`Cc1ccc(N2C(=O)C(CC(=O)Nc3cccc(F)c3)N(CCc3ccncc3)C2=O)cc1` (stereo not drawn): the “hERG current change (%, negative = inhibition) at 10uM” value was -52.3%.
On to `CCOc1ccccc1N1CCN(C(=O)CCCN2C(=O)c3cccc4cccc(c34)C2=O)CC1`, for which the “hERG current change (%, negative = inhibition) at 10uM” value was found to be -8.72%.
Next, `Cc1ccc(NC(=O)CSc2nnc3ccc(-c4cccnc4)nn23)cc1`: -49.3%.
The value for `CC(C)/C=C/C(=O)N1CCC(N2CCC(C(=O)N3CCOCC3)CC2)CC1` was 11%.
Consider `Clc1cccc(CSc2nnc(-c3cccnc3)n2Cc2ccco2)c1`, for which the “hERG current change (%, negative = inhibition) at 10uM” value is recorded as -74.3%.
On to `COc1ccc(CCn2nnnc2C(C(C)C)N2CCN(c3ncccn3)CC2)cc1OC` (stereo not drawn), for which the “hERG current change (%, negative = inhibition) at 10uM” value was -5.93%.
For the molecule `O=C(CCS(=O)(=O)c1ccccc1)N1CCN(c2ccc(F)cc2)CC1`, the “hERG current change (%, negative = inhibition) at 10uM” value worked out at -35.9%.
Take `COC(=O)c1ccc(N2CCOCC2)c(NC(=O)c2cccs2)c1`: the “hERG current change (%, negative = inhibition) at 10uM” value turned out to be -5.27%.
In the case of `CC(C(O)c1ccc(O)cc1)N1CCC(Cc2ccccc2)CC1.O.O=C(O)C(O)C(O)C(=O)O` (stereo not drawn), the “hERG current change (%, negative = inhibition) at 10uM” value is on record as -65.4%.
For `COc1ccc(NC(=O)CN2CCC(NC(=O)c3ccc(OC)cc3)CC2)cc1`, the “hERG current change (%, negative = inhibition) at 10uM” value is given as -51.1%.
Consider `CC(=O)Nc1ccc(S(=O)(=O)N2CCC(C(=O)NCCc3ccc(Cl)cc3)CC2)cc1`, for which the “hERG current change (%, negative = inhibition) at 10uM” value is on record as 5.7%.
Take `Cc1ccc(S(=O)(=O)Nc2ccnc3ccccc23)cc1`: the “hERG current change (%, negative = inhibition) at 10uM” value is on record as -4.28%.
As for `CCc1nnc(NC(=O)C2CCCN2S(=O)(=O)c2ccccc2)s1` (stereo not drawn), the “hERG current change (%, negative = inhibition) at 10uM” value was 14.8%.
